Source: PubChem BioAssay (NCI)
The panel holds about 83,000 compounds, 20% with a hit somewhere; the sample as a whole holds those more often.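 Results are percent growth after 48 hours of single-concentration exposure. 100 means growth as in untreated cells, lower positive values show inhibition; negative values down to -100 show cell death.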 Active and inactive are the calls of the source. The calls were made as follows: active = growth percent below 10; inactive = the rest.

Tested on: HL-60(TB) leukemia
Test: NCI-60 one-dose screen, 48 h (100 = growth as untreated, 0 = no growth, -100 = all killed)
Conditions: 10 µM unless noted

| Structure (SMILES) | growth |
| --- | --- |
| CCC(C)(O)CCC(C)(O)CC (centres undefined) | 101% (inactive) |
| Nc1nc(-c2cnccn2)nn1-c1nc2ccccc2s1 | 100% (inactive) |
| O=[N+]([O-])c1cccc(/C=C/c2ccccn2)c1 | 120% (inactive) |
| COC(=O)[C@]1(C)CCC[C@]2(C)[C@H]3C[C@@H]4[C@H]5[C@@H]6CC/C(=N\OCC/C(N)=N/O)[C@H]5[C@@]3(CC[C@H]21)CC4(C(C)C)O6 | 30.6% (inactive) |
